# The panel holds about 83,000 compounds, 20% with a hit somewhere; the sample as a whole holds those more often.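 Testing used 96-well plates and a 48-hour single-concentration exposure. Example: -40 means 40% of the starting cells died.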 Active and inactive are the calls of the source. The calls were made as follows: active = growth percent below 10; inactive = the rest.
# System: CAKI-1 renal
# Test: NCI-60 one-dose screen, 48 h (100 = growth as untreated, 0 = no growth, -100 = all killed)
# Settings: 10 µM
row,Compound,growth
1,Cc1c2c(nn1C(=O)c1nn(-c3ccc(Cl)cc3)cc1O)-c1ccccc1CC2,-25.5% (active)
2,COc1ccc(-c2onc(N)c2-c2cc(OC)c3c(c2)OCO3)cc1,34% (inactive)
3,CN(C)c1ccc(/C=N/NC(=O)c2ccccc2Nc2cccc(C(F)(F)F)c2)cc1,77.7% (inactive)
4,COc1cc(C2CC(c3ccccc3)=NN2C(C)=O)cc(OC)c1OC (configuration not stated),38.8% (inactive)
5,CC(C)N(CCOc1ccc(-c2nc3sccn3c2-c2ccnc(S(C)(=O)=O)n2)cc1)C(C)C,84.2% (inactive)
6,Clc1ccc(/C=C2\CCCC3C2=Nc2ccccc2NC3c2ccc(Cl)cc2)cc1 (configuration not stated),91.3% (inactive)
7,CCn1c(SC/C(=N/O)c2ccccc2)nnc1-c1ccccc1,89% (inactive)
8,Cc1cc(SCc2ccccc2)nc(N)n1,112% (inactive)
9,COc1cc2cc(Oc3ccc(NC(=O)Nc4ccc(Cl)c(C(F)(F)F)c4)cc3)c(C)nc2cc1OC,-8.92% (active)
10,C[n+]1c2ccccc2nc2ccccc21,15.3% (inactive)

# System: A498 renal
# Test: as above
# Settings: 10 µM
row,Compound,growth
1,CC(=O)OC/C=C(/C)C[P+](c1ccccc1)(c1ccccc1)c1ccccc1,81.9% (inactive)
2,CCOC(=O)c1cc(C(=O)c2cc(OC)cc(OC)c2)n2ncc3ccccc3c12,16.5% (inactive)
3,C=CCN(CC=C)C(=O)[C@H](CC)[C@@H]1CC[C@@H](C)[C@@H]([C@H](C)[C@@H](O)[C@@H](C)C(=O)[C@H](CC)C2O[C@]3(C=CC(=O)[C@]4(CC[C@@](C)([C@H]5CC[C@](O)(CC)[C@H](C)O5)O4)O3)[C@H](C)C[C@@H]2C)O1 (some centres not stated),22.2% (inactive)
4,Cc1c2c(nn1C(=O)c1nn(-c3ccc(Cl)cc3)cc1O)-c1ccccc1CC2,80.5% (inactive)
5,O=C(CCn1cnc2c(cc(-c3ccccc3)n2-c2ccccc2)c1=O)Nc1ccc(F)cc1,63.8% (inactive)
6,COc1ccc(-c2onc(N)c2-c2cc(OC)c3c(c2)OCO3)cc1,12% (inactive)
7,CCCN(CCC)C(=O)[C@H](CC)[C@@H]1CC[C@@H](C)[C@@H]([C@H](C)[C@@H](O)[C@@H](C)C(=O)[C@H](CC)C2O[C@]3(C=C[C@@H](O)[C@]4(CC[C@@](C)([C@H]5CC[C@](O)(CC)[C@H](C)O5)O4)O3)[C@H](C)C[C@@H]2C)O1 (some centres not stated),-20.3% (active)
8,CCOC(=O)c1cc(C(=O)c2cc(OC)c(OC)c(OC)c2)n2c1ccc1c3cccnc3ccc12,60.6% (inactive)
9,COc1cc(NC(=O)Nc2cnc(Nc3ccc(N4CCOCC4)cc3)nc2Oc2cccc(OC)c2)cc(OC)c1,39.1% (inactive)
10,CN(C)c1ccc(/C=N/NC(=O)c2ccccc2Nc2cccc(C(F)(F)F)c2)cc1,1.42% (active)
11,N#CC1=C(N)Oc2cc(N)ccc2C1c1cccnc1 (configuration not stated),93.5% (inactive)
12,COc1ccc(-c2cc(-c3ccc(OC)c(OC)c3)nc(SCCCC(=O)NO)n2)cc1,-32.4% (active)
13,COc1cc(C2CC(c3ccccc3)=NN2C(C)=O)cc(OC)c1OC (configuration not stated),50.6% (inactive)
14,O=C(/C=C/C=C/c1c(C2CC2)nc2ccccc2c1-c1ccc(F)cc1)c1cccs1,-21.7% (active)
15,CC(C)N(CCOc1ccc(-c2nc3sccn3c2-c2ccnc(S(C)(=O)=O)n2)cc1)C(C)C,60.3% (inactive)
16,O=C(Nc1nc(-c2ccccc2)nc2c1sc(=S)n2-c1ccccc1)C(F)(F)F,80.4% (inactive)
17,O=C(CSc1nnc(-c2ccc(Cl)cc2)o1)Nc1ccc(C(=O)/C=C/c2ccc(Cl)cc2)cc1,94.7% (inactive)
18,C=CCn1c(SCC(=O)Nc2ccc(C(=O)/C=C/c3ccc(OC)cc3)cc2)nnc1-c1ccc(OC)c(OC)c1,92.8% (inactive)
19,CN1CCN(CC(=O)Nc2cccc(-n3cc(-c4ccncc4)c(-c4ccc(Cl)c(O)c4)n3)c2)CC1,35.6% (inactive)
20,Cc1nn(-c2ccc(-c3ccc(OC(F)(F)F)cc3)cc2)c2nc(Cc3ccccc3)nc(N)c12,94.2% (inactive)
21,CC[C@H]1OC(=O)[C@H](C)[C@@H](O[C@H]2C[C@@](C)(OC)[C@@H](O)[C@H](C)O2)[C@H](C)[C@@H](O[C@@H]2O[C@H](C)C[C@H](N(C)C)[C@H]2O)[C@](C)(OC)C/C(C)=C2/O[C@@]1(C)C=C2C,83.9% (inactive)
22,C=C(C)[C@@H]1CC[C@]2(COCCC#N)CC[C@]3(C)[C@H](CC[C@@H]4[C@@]5(C)Cc6c([nH]c7ccccc67)C(C)(C)[C@@H]5CC[C@]43C)[C@@H]12,106% (inactive)

# Reference: PubChem BioAssay (NCI)
